Data from the supplement of paper PMC10646978.
± gives the standard deviation.

Assays:
Settings in all cases: modulator concentration 10 µM
[1] = tested on: RAW-Dual (murine macrophage reporter line); test: NF-kB reporter (SEAP) activity fold change vs agonist alone; higher = enhanced NF-kB activity
Summary of the method: (§1)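 In 384-well plates holding 50 000 RAW-Dual murine macrophage reporter cells per well, compound at 10 μM final was pre-incubated for 1 hour at 37 °C, after which a PRR agonist was added overnight. Supernatant SEAP read with QUANTI-Blue at 620 nm absorbance reported NF-κB, and Lucia luciferase read with QUANTI-Luc luminescence reported IRF. Fold change values come from dividing each reporter signal by the mean of agonist-only control wells on the same plate, averaged over replicate plates with propagated errors.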

[2] = tested on: RAW-Dual (murine macrophage reporter line); test: IRF reporter (Lucia luciferase) activity fold change vs agonist alone; higher = enhanced IRF activity
Summary of the method: as §1

[3] = tested on: RAW-Dual (murine macrophage reporter line); test: viability score (confluency relative to resting cells, overnight) (fraction); higher = more viable, active = viable (0.7 or more)
Summary of the method: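 RAW-Dual macrophages in 384-well plates were incubated overnight with compound, final concentration 10 μM. Confluency images from IncuCyte were processed in IncuCyte software into two masks covering all imaged wells. The viability score is each well's confluency relative to resting cells, and a compound met the cutoff when both masks exceeded 70% of resting cells.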

[4] = agonist: CpG ODN 1826 0.5 ug/mL

Structure (SMILES)	NF-kB reporter [1, 4]	NF-kB reporter ([1]; agonist: LPS 0.1 ug/mL)	NF-kB reporter ([1]; agonist: MPLA […])	IRF reporter ([2]; agonist: 3'3'-cGAMP 10 ug/mL)	IRF reporter ([2]; agonist: LPS 0.1 ug/mL)	IRF reporter ([2]; agonist: MPLA […])	viability score [3]
CC(=O)c1cc2c(o1)C(=O)c1ccccc1C2=O	1.19 ± 0.28	1.36 ± 0.068	1.31 ± 0.1	0.995 ± 0.035	1.12 ± 0.16	1.18 ± 0.27	0.995 (active)
N=C(N)c1ccc(OCCCCCOc2ccc(C(=N)N)cc2)cc1.O=S(=O)(O)CCO.O=S(=O)(O)CCO	0.243 ± 0.017	0.46 ± 0.037	0.492 ± 0.027	0.715 ± 0.079	1.18 ± 0.2	0.788 ± 0.16	0.305 (inactive)
Cc1cnc(Nc2ccc(OCCN3CCCC3)cc2)nc1Nc1cccc(S(=O)(=O)NC(C)(C)C)c1	0.769 ± 0.17	1.81 ± 0.14	2.74 ± 0.12	0.0927 ± 0.014	0.0391 ± 0.0087	0.064 ± 0.028	0.0864 (inactive)
COc1ccc(CC(=O)Nc2nc(CSCc3ccc(F)cc3)cs2)cc1	0.968 ± 0.057	1.06 ± 0.081	1.08 ± 0.069	0.832 ± 0.036	0.981 ± 0.045	0.968 ± 0.1	0.941 (active)
COc1ccccc1-c1cc(-c2ccccc2)nc(SCC(=O)c2cc3ccccc3oc2=O)c1C#N	0.981 ± 0.058	1.02 ± 0.066	0.966 ± 0.061	0.879 ± 0.034	1.45 ± 0.16	1.07 ± 0.1	1 (active)
CCSC1=C(C#N)C2(CCCC2)C(C#N)C(=O)N1 (stereo not given)	1.13 ± 0.18	0.964 ± 0.086	0.91 ± 0.081	0.789 ± 0.021	1.34 ± 0.2	1.42 ± 0.23	0.988 (active)
CC(=O)Nc1ccc(S(=O)(=O)N2CCC(Oc3nc(C)cc(C)n3)C2)cc1 (stereo not given)	1.13 ± 0.099	1.03 ± 0.078	0.969 ± 0.033	0.988 ± 0.063	0.987 ± 0.057	0.932 ± 0.15	0.998 (active)
CN(C)c1nc(CNS(C)(=O)=O)nc(N2CCCCC2)n1	1 ± 0.092	1.08 ± 0.091	1.03 ± 0.044	0.991 ± 0.044	1.03 ± 0.071	0.965 ± 0.21	1 (active)
CCOC(=O)C(=NNc1ccccc1[N+](=O)[O-])C(=O)CSc1ccc(C)cc1	0.697 ± 0.046	0.789 ± 0.049	0.919 ± 0.056	0.154 ± 0.0098	1.14 ± 0.083	1.14 ± 0.12	1 (active)
O=C(C=Cc1ccccc1)NC(NC(=S)Nc1cccc2cccnc12)C(Cl)(Cl)Cl (stereo not given)	0.507 ± 0.089	0.575 ± 0.067	0.624 ± 0.048	0.452 ± 0.027	1.01 ± 0.1	1.13 ± 0.25	1.01 (active)
OC(c1cc(C(F)(F)F)nc2c(C(F)(F)F)cccc12)C1CCCCN1 (stereo not given) [Prestw-126]	0.781 ± 0.051	0.973 ± 0.1	0.887 ± 0.059	1.13 ± 0.076	2.89 ± 0.33	1.75 ± 0.16	0.0879 (inactive)
COc1nc(C)cnc1NS(=O)(=O)c1cccnc1-c1ccc(-c2nnco2)cc1	0.964 ± 0.21	0.98 ± 0.18	1 ± 0.09	0.852 ± 0.047	0.982 ± 0.26	1.06 ± 0.24	0.979 (active)
CCN(CC)S(=O)(=O)c1ccc(C(=O)Nc2cc(C)nn2-c2nc(C)c(C)c(=O)[nH]2)cc1	0.153 ± 0.012	0.267 ± 0.065	0.434 ± 0.015	0.883 ± 0.05	0.957 ± 0.099	0.994 ± 0.086	0.99 (active)
Cc1ccc(OCC(O)CN2CCCCC2)c(C)c1.Cl (stereo not given)	0.868 ± 0.15	1.05 ± 0.12	1.01 ± 0.15	0.857 ± 0.056	1.21 ± 0.12	1.28 ± 0.2	0.809 (active)
Cl.NC1=NCC2c3ccccc3Cc3ccccc3N12 (stereo not given)	1.03 ± 0.077	1.09 ± 0.056	1.06 ± 0.077	0.898 ± 0.068	0.982 ± 0.051	0.822 ± 0.11	1 (active)
